In ChEMBL document CHEMBL3988442, “University of Dundee, Small-Polar-MMV Screening Library” (2021) one finds Percent Effect data, which are given here for eight compounds.

For some of these results: Potency and affinity values are given separately.

Parameters in all cases: scale not given: direction of the effect not stated beside the values
Assay [1] concerns the target Protein translocase subunit SecA (Escherichia coli (strain K12)) (UniProt P10408). Briefly: Assay to Identify E. coli SecA ATPase Inhibitors. In kind it is functional. Conditions: 30 µM.
Assay [2] has as its target T1, Ubiquitin-activating enzyme e1, putative (Leishmania donovani (strain BPK282A1)) (UniProt E9BSI1).
T1 sequence (whole entry): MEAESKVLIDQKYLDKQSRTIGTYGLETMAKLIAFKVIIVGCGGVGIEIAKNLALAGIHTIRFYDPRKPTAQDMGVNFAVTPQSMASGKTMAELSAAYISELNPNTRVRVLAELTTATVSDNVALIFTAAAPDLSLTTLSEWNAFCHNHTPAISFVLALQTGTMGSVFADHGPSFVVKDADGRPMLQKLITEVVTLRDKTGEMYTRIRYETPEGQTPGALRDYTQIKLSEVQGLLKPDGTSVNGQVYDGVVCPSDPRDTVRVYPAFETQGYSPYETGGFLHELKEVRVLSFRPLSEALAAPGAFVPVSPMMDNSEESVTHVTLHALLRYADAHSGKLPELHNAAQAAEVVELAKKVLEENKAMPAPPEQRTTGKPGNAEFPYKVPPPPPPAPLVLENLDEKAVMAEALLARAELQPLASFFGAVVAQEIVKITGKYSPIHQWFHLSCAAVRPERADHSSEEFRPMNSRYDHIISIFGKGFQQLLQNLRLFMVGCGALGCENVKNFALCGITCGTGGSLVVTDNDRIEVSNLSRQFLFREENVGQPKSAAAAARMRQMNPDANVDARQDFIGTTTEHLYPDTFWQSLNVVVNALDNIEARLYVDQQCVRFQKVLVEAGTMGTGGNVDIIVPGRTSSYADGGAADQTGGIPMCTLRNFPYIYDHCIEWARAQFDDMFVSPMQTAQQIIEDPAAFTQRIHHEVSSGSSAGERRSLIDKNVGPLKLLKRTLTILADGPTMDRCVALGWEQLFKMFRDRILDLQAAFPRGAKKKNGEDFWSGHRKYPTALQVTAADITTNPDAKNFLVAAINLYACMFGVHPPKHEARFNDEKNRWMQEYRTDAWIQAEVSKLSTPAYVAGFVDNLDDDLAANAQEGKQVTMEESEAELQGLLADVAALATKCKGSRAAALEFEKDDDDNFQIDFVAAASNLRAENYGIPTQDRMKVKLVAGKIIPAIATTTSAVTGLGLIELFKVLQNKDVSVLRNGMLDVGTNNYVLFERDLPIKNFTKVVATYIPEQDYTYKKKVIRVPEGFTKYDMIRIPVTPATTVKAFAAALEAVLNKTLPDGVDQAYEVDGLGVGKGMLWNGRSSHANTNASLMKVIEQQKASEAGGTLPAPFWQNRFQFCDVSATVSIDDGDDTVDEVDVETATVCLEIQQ
Put plainly: Leishmania donovani Ubiquitin Activating Enzyme (LdE1). Conditions: 30 µM. The format is functional.

The target of assay [3] is AMP-activated protein kinase, AMPK (Homo sapiens) (UniProt P54646+O43741+P54619+Q9UGJ0+Q9Y478+Q13131+Q9UGI9). Briefly: AMP-dependent Kinase enzyme assay. An in vitro enzyme assay that detects ADP turnover that is directly proportional to AMPK activity. This uses naive AMPK that is activated during the assay with MK-8722. Conditions: 30 µM. In kind it is functional.
Assay [4] has as its target Sialic acid-binding Ig-like lectin 9 (Homo sapiens) (UniProt Q9Y336). Briefly: Hs-Siglec9 ALPHAscreen SOP 20170721. Conditions: 10 µM. In general terms: Alpha assays give light when donor and acceptor beads are brought close together.
A further assay deals with Trypanosoma cruzi. Briefly: Trypanosoma cruzi phosphomannomutase and mannose-1-phosphate guanylyltransferase assay. In kind it is functional. The note with it: 10 µM.
The target of assay [5] is T2, Arginase-2, mitochondrial (Homo sapiens) (UniProt P78540).
T2 sequence (whole entry): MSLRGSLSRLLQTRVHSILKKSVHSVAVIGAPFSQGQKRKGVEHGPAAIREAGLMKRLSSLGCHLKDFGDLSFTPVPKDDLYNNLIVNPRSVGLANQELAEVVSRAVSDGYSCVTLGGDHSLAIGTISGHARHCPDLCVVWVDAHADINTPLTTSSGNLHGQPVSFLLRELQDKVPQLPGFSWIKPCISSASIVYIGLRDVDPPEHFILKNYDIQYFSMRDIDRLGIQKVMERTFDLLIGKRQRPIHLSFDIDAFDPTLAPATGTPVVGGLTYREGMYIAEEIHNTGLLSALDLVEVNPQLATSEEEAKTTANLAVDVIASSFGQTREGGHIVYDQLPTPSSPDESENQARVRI
Briefly: in vitro enzyme assay to detect the production of urea directly proportional to the activity of Arginase II. Also: in the data most compounds retested in dose-response had high values. In kind it is functional. The note with it: 33.3 µM.

Assay [6] deals with T3, Proteasome subunit beta (Trypanosoma cruzi) (UniProt O96673).
T3 sequence (whole entry): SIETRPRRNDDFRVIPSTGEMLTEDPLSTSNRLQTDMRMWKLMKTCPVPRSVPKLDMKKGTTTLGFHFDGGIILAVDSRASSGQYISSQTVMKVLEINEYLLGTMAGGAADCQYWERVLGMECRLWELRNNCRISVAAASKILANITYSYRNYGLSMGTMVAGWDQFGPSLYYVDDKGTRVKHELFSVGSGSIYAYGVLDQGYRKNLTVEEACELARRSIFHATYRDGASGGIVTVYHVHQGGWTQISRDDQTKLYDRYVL
Put plainly: Trypanosoma cruzi proteasome chymotrypsin-like activity (TcProtChymo) assay. Also: in the data most compounds retested in dose-response had high values. In kind it is functional. Conditions: 9.37 µM.

A further assay is filed under the species Homo sapiens. Briefly: To identify inhibition of the IFN signalling (Jak-Stat) pathway via expression of an eGFP reporter gene under the control of an IFN-stimulated response element (ISRE) containing MxA promoter. The format is functional. The note with it: 30 µM. For orientation: Reporter assays use an easily measured gene product as a stand-in for the process of interest.

Assay [7] has as its target T4, Tyrosyl-tRNA synthetase, putative (Trypanosoma cruzi (strain CL Brener)) (UniProt Q4DSP6).
T4 sequence (whole entry): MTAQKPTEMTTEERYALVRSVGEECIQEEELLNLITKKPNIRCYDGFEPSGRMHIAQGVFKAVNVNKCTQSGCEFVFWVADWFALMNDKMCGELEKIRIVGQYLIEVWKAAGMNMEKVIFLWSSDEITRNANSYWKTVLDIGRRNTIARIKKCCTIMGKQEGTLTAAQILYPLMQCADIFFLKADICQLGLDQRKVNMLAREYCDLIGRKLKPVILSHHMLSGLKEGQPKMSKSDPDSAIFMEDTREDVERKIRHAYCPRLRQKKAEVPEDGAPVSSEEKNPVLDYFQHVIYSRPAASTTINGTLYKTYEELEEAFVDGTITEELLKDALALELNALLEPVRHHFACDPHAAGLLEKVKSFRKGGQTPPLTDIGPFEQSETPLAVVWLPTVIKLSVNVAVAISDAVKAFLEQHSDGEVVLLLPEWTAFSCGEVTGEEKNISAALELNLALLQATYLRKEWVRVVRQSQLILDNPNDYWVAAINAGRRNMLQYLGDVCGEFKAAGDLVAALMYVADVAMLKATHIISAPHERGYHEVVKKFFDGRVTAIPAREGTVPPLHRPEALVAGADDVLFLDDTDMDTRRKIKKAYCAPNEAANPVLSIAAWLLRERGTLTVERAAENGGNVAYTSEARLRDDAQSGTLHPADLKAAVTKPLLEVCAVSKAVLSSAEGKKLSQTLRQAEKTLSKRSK
Put plainly: Trypanosoma cruzi tyrosyl tRNA synthetase (TcYRS) _High Tyrosine SOP. Also: in the data most compounds retested in dose-response had high values. In kind it is functional. Conditions: 30 µM.

For assay [8], the target named is T4, Tyrosyl-tRNA synthetase, putative (Trypanosoma cruzi (strain CL Brener)). Put plainly: Trypanosoma cruzi tyrosyl tRNA synthetase (TcYRS) SOP. In kind it is functional. The note with it: 30 µM.
Assay [9] deals with Chromo domain-containing protein 1 (Saccharomyces cerevisiae (strain ATCC 204508 / S288c) (Baker's yeast)) (UniProt P32657). Briefly: ScCHD-1 Enzyme Inhibition Assay. Also: in the data most compounds retested in dose-response had high values. In kind it is functional. Conditions: 30 µM.
Sequence of Chromo domain-containing protein 1 (Saccharomyces cerevisiae (strain ATCC 204508 / S288c) (Baker's yeast)) (P32657 whole entry, the tested form may be a part): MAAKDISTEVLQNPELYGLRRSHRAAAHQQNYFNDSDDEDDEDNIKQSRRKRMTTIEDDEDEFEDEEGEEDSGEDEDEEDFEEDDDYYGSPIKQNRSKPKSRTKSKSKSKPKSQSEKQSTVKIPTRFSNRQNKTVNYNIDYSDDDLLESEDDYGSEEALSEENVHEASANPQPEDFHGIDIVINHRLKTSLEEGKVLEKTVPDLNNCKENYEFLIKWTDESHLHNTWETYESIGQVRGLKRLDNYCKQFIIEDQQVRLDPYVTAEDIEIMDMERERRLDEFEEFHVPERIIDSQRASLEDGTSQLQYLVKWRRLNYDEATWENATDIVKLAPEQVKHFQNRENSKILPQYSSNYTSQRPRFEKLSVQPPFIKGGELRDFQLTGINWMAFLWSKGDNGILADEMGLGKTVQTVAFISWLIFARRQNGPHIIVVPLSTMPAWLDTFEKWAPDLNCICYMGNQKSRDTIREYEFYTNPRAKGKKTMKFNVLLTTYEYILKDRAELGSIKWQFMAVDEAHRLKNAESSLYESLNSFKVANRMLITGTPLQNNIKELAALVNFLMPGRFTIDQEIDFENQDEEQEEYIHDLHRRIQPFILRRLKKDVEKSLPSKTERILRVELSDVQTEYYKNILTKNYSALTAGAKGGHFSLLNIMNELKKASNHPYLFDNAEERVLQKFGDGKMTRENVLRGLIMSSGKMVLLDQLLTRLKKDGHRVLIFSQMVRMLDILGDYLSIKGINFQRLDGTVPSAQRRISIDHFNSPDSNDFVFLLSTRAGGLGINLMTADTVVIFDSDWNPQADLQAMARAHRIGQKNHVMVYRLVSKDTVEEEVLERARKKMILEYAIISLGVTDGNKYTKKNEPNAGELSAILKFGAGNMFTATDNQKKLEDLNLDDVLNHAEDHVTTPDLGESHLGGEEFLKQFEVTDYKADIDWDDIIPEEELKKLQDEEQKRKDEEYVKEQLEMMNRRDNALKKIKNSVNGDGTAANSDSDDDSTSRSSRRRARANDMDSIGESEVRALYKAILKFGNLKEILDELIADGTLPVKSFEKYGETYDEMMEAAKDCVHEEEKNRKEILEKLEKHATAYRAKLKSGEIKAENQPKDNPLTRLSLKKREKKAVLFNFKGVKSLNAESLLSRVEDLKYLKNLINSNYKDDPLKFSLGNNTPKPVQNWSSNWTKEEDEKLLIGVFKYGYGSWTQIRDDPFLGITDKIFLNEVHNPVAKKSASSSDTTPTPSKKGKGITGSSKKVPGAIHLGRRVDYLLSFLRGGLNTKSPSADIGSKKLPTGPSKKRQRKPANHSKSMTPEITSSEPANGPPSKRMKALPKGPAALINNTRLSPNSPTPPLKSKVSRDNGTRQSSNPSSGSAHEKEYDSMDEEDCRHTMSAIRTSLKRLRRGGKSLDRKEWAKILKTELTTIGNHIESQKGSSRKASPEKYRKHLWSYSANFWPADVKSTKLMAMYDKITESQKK

Sequence of Sialic acid-binding Ig-like lectin 9 (Homo sapiens) (Q9Y336 whole entry): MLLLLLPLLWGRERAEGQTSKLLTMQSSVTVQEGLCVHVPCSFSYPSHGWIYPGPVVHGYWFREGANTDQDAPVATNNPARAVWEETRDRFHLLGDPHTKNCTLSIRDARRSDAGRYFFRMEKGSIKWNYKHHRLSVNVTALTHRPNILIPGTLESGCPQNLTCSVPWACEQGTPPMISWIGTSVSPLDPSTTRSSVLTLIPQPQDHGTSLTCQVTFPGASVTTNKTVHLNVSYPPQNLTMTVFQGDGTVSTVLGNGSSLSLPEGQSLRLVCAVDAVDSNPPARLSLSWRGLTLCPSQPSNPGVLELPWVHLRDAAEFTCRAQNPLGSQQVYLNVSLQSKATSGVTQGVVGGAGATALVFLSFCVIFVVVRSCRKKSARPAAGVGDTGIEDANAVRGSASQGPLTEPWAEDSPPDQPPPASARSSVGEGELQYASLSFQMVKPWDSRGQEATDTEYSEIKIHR
Sequence of Protein translocase subunit SecA (Escherichia coli (strain K12)) (P10408 whole entry): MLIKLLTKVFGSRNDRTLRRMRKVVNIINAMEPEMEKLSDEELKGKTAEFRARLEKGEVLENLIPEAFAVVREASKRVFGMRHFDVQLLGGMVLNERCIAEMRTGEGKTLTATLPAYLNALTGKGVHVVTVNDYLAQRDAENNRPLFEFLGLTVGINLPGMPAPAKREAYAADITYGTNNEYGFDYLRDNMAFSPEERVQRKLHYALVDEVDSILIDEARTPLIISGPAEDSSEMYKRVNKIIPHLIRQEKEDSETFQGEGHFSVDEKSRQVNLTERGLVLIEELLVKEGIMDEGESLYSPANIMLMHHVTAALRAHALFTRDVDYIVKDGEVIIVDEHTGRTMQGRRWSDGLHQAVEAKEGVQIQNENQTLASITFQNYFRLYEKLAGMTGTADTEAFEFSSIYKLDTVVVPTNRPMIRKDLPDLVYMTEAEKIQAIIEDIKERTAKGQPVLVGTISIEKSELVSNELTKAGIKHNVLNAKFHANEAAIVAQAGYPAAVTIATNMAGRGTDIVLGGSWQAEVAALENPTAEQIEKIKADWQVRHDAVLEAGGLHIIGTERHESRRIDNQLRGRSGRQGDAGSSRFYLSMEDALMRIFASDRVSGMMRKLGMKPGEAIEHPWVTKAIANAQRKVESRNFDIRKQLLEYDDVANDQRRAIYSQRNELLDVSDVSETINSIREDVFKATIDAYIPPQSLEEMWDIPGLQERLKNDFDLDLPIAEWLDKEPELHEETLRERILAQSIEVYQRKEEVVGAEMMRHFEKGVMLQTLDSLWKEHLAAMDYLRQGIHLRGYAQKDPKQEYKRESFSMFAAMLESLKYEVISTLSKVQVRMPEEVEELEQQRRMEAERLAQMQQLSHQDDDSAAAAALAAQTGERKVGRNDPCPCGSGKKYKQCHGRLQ

For the compound `CN(C)C(=O)N1C[C@H]2CN(Cc3cccc(F)c3)C(=O)[C@H]2C1`, the Percent Effect in assay [1] was -4.01%; in [2], 10.8%; in assay [3] it was 7.46%; in assay [4], -7.24%; in the assay with Trypanosoma cruzi, -4.2%; in assay [5] it was 0.955%. Besides, the Percent Effect is 20.9% in [6]; 4.49% in the assay listed under Homo sapiens; 0% in assay [7]; -7.69% in assay [8]; -1.2% in [9].

Consider `CCN(CC)C(=O)c1ccn(COc2cc(C)cc(C)c2)n1`, for which the Percent Effect in assay [1] is -0.199%; in assay [2], 22.7%; in assay [3], -7.15%; in assay [4], 1.4%; in the assay on Trypanosoma cruzi, -0.982%; in [5] it was -5.81%. In addition, the Percent Effect is 14.1% in [6]; 41.2% in the assay listed under Homo sapiens; 4.23% in [7]; 12.8% in [8]; -12.1% in assay [9].

As to `CCOC(=O)N1CCN(Cc2ccc(OCc3nccn3C)cc2)CC1`, the Percent Effect in assay [1] was -5.3%; in assay [2], 23.4%; in assay [3] it was 3.48%; in [4], -0.124%; with Trypanosoma cruzi, 0.562%; in assay [5], 1.42%. The Percent Effect in assay [6] was 13.7%; in the assay listed under Homo sapiens, 11.1%; in assay [7] it was 9.71%; in [8] it was 14.6%; in assay [9], -7.78%.

As to `Cc1ncsc1CN1C[C@@H]2COC[C@]2(COc2ccc(C#N)cn2)C1`, the Percent Effect in [1] was -3.44%; in [2], -5.48%; in assay [3] it was -1.94%; in assay [4] it was 1.31%; in the assay with Trypanosoma cruzi, 7.74%; in [5], -3.59%. In addition, the Percent Effect in assay [6] is 2.31%; in the assay listed under Homo sapiens, -1.06%; in assay [7], 1.04%; in [8], 3.7%; in assay [9], 2.89%.

For `O=C1CC2(CCN(c3nncs3)C2)CN1c1ccccc1` (stereo not drawn), the Percent Effect was -2.98% in assay [1]; 5.41% in [2]; -3.44% in [3]; 2.02% in [4]; -5.66% with Trypanosoma cruzi; 4.58% in assay [5]. Moreover, the Percent Effect is 12.4% in [6]; -3.33% in the assay listed under Homo sapiens; 4.95% in assay [7]; 11% in [8]; 0.436% in [9].

Regarding `CC(Sc1nnnn1C1CCOCC1)C(=O)NC1CCCCC1` (stereo not drawn), the Percent Effect in [1] was -6.54%; in [2] it was 2.67%; in [3], -2.78%; in assay [4] it was 37.4%; in the assay on Trypanosoma cruzi, 3.21%; in assay [5] it was 3.65%. For the same compound, the Percent Effect in assay [6] is 13.8%; in the assay listed under Homo sapiens, 24.9%; in [7], 7.1%; in assay [8] it was 16.1%; in [9] it was -4.98%.

Consider `CC(C)N(C)Cc1cn2c(n1)CN(C(=O)Cc1ccsc1)CC2`, for which the Percent Effect in assay [1] is -5.71%; in assay [2], 2.74%; in assay [3], 3.83%; in [4], 1.25%; in the assay with Trypanosoma cruzi, -2.78%; in assay [5], -2%. Further, the Percent Effect is 7.28% in assay [6]; -1.74% in the assay filed under Homo sapiens; 5.21% in assay [7]; 6.17% in assay [8]; -0.437% in [9].

Regarding `CNS(=O)(=O)c1ccc(CNC(=O)NCC2CCOC2)cc1` (stereo not drawn), the Percent Effect was -3.53% in assay [1]; 15.6% in assay [2]; 0.491% in [3]; 2.49% in assay [4]; 1.86% in the assay on Trypanosoma cruzi; -0.21% in [5]. Besides, the Percent Effect is 11.7% in [6]; -1.37% in the assay filed under Homo sapiens; 7.62% in assay [7]; 14.1% in assay [8]; -9.18% in assay [9].
